# Measurements taken from PubChem BioAssay (NCI).
# About 83,000 compounds went through this panel and 20% of them were active in at least one assay; those are over-represented in the sample as a whole.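 96-well plates, one dose, 48 hours. Percent growth reported; active if below 10.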 Calls of active or inactive are those of the source.
# Test system: HL-60(TB) leukemia
# Assay: NCI-60 one-dose screen, 48 h (100 = growth as untreated, 0 = no growth, -100 = all killed)
# Settings: 10 µM unless noted
row,SMILES,growth
1,O=C1Nc2ccccc2/C1=C/c1cn(C(=O)c2ccc(Cl)cc2)c2ccccc12,150% (inactive)
2,Cn1cc(-c2cnn3c(N)c(Br)c([C@@H]4CCCNC4)nc23)cn1,21.2% (inactive)
3,COc1ccc(C2=NN(C(=O)COc3ccc(Cl)cc3)C(O)(c3cc(F)c(Cl)cc3Cl)C2)cc1 (stereo not given),95% (inactive)
4,CCCCCCCCCCCC1=NC(C)(C)CN1CC(C)O (stereo not given),-15.1% (active)
5,C=C(NC(=O)[C@H](C(C)C)N(C)c1cccc2[nH]ccc12)C(=O)OC,109% (inactive)
6,c1ccc2c(c1)ncn2-c1nc2ccccc2n2c1nc1ccccc12,102% (inactive)
7,CS(=O)(=O)c1ccc(C(=O)N2N=C(c3ccccc3)CC2c2ccc3c(c2)OCO3)cc1 (stereo not given),37% (inactive)
8,O=C1OC(c2ccccc2)=N/C1=C\c1ccc([N+](=O)[O-])cc1,119% (inactive)
9,N#Cc1c(-c2ccccc2)nc2c(c(-c3ccc(Cl)cc3)nn2-c2ccccc2)c1-c1ccc([N+](=O)[O-])cc1,103% (inactive)
10,CCCCN1C(=O)CC(SC2CC(=O)N(CCCC)C2=O)C1=O (stereo not given),132% (inactive)
11,COc1ccc(CCN2CCC(CN(C)Cc3cnn(-c4ccccc4)c3)CC2)cc1,6.41% (active)
12,S=c1[nH]c2cc(Cl)ccc2s1,97.4% (inactive)
13,Nc1ccccc1SC1CC(=O)N(c2ccc(I)cc2)C1=O (stereo not given),65.6% (inactive)
14,COc1cc2ncn3c(=O)c4c5c(sc4nc3c2cc1OC)CCCCC5,100% (inactive)
15,O=C(O)c1ccc(-n2cc(/C=N/Nc3ccccc3)c(-c3ccc(F)cc3F)n2)cc1,15.1% (inactive)
16,c1ccc(-c2nn(-c3ccccc3)[n+](-c3cccc4ccccc34)n2)cc1,-25.8% (active)
17,COc1cc(/C=C/c2cc(/C=C/c3ccc(O)c(OC)c3)n(C(=O)Nc3ccc(Cl)cc3)n2)ccc1O,-20.9% (active)
18,CN1CCN(c2ccc3nc(-c4cc(C(C)(C)C)c(O)c(C(C)(C)C)c4)[nH]c3c2)CC1,68.6% (inactive)
19,O=C(CN1C(=O)c2ccccc2S1(=O)=O)Nc1nc(-c2cc3ccccc3oc2=O)cs1,101% (inactive)
20,CC/C=C\C[C@H](F)C/C=C1/C(=O)C=C[C@@H]1C/C=C\CCCC(=O)O,-16.1% (active)

row,SMILES,growth
1,CC1(C)CC[C@]2(C(=O)O)CC[C@]3(C)C(=CC[C@@H]4[C@@]5(C)C/C(=C/c6ccco6)C(=O)C(C)(C)[C@@H]5CC[C@]43C)[C@@H]2C1,-16.4% [100 µM] (active)
2,CC(C)C(C(=O)CCN(C)C)c1ccc(Cl)cc1 (stereo not given),81.4% (inactive)
3,COc1ccc(CN2C(=O)C(Cl)=C(Nc3cccc(C(F)(F)F)c3)C2=O)cc1,29% (inactive)
4,CCn1c(Sc2nnc(NC(=O)CSC(=S)N3CCCCC3)s2)nc2c1c(=O)n(C)c(=O)n2C,95% (inactive)
5,O=C1C2CC=CCC2C(=O)N1CNc1ccc(Cl)cc1 (stereo not given),52.9% (inactive)
6,CCN(CC)P(=O)(N(CC)CC)N(CCCSC/C=C(\C)CC/C=C(\C)CCC=C(C)C)CCCN1CCN(C)CC1,83.3% (inactive)
7,OC1CCCN(Cc2ccccc2)C1 (stereo not given),114% (inactive)
8,CC(C)(C)OC(=O)CC1(O)CCCCC1,106% (inactive)
9,CCn1cc(C(=O)O)c(=O)c2cc(F)c(N3CCN(S(=O)(=O)c4ccc(Cl)cc4Cl)CC3)cc21,-51.7% (active)
10,CCOC(=O)C(C)C(C)(O)c1ccccc1 (stereo not given),99.2% (inactive)
11,CC/C(=N\Nc1nc2ccccc2n1C)c1ccccn1,-29.4% (active)
12,O=C(Nc1nc2cccc(-c3ccc(CN4CCS(=O)(=O)CC4)cc3)n2n1)C1CC1,66.4% (inactive)
13,COc1ccc2nc(Cl)c(/C=C/C(=O)c3ccc(NC(=O)CSc4nnc(-c5ccc(Cl)c(Cl)c5)n4-c4ccccc4)cc3)cc2c1,73.1% (inactive)
14,Nc1cc(N)c2nc(NCCc3ccc(Cl)c(Cl)c3)cnc2c1,-74.3% (active)
15,COc1cc(OC)c2cc(C(=O)c3ccc(C#N)cc3)c(=O)oc2c1,97.4% (inactive)
16,COc1ccc2oc(=O)cc(-c3nc4ccc(N)cc4[nH]3)c2c1,101% (inactive)
17,C/C(=C\c1ccccc1)C(O)C(=O)c1nc2ccc([N+](=O)[O-])cc2[nH]c1=O (stereo not given),83% (inactive)
18,OCCOSCCO,99.1% (inactive)
19,CC(C)(O)C(=O)O,103% (inactive)
20,C=C(C)[C@@H]1CC[C@]2(C#N)CC[C@]3(C)[C@H](CC[C@@H]4[C@@]5(C)CCCNC(C)(C)[C@@H]5CC[C@]43C)[C@@H]12,83.9% (inactive)
